Values without a mark were called inactive. Calls of active or inactive are those of the source. The rule behind the calls is not given here.
Assay: Biochemical counterscreen for C difficile toxins, absence of UDPG, inhibitor dose response (AID 720650)
Settings: series mostly up to 19.5 µM; activity change, negative = inhibition: at the top concentration

| Compound | activity change, negative = inhibition | AC50 |
| --- | --- | --- |
| Nc1cc(N)cc(C(=O)OCC(=O)Nc2cc(S(=O)(=O)N3CCCCC3)ccc2Cl)c1 | -5.99% |  |
| CCc1ccccc1NC(=S)N(Cc1ccc(C(=O)O)cc1)Cc1ccc(OC)c(OC)c1 | -12.3% |  |
| O=C(N/N=C/c1ccc(O)cc1)NC12CC3CC(CC(C3)C1)C2 |  | 11.2 µM (active) |
| Nn1c(SCc2ccccc2F)nnc1-c1ccccn1 | 4.52% |  |
| Cc1ccc(/C=C/c2onc(C)c2S(=O)(=O)N2CCC(C(=O)N3CCN(C)CC3)CC2)cc1 | -9.58% |  |
| COc1ccccc1OCC(=O)Nc1ccc(-c2nnc(-c3ccco3)o2)cc1 |  | > 39 µM |
| COc1ccc(/C=C2\CCCCC2=O)cc1 | -1.74% |  |
| COc1ccccc1C1NC(=O)NC(C)=C1C(=O)OC1CCCCC1 (centres undefined) | -13.5% |  |
| COc1ccc(/C=C\c2onc(C)c2S(=O)(=O)N2CCC(C(=O)NCc3ccco3)CC2)cc1 | -7.32% |  |
| C[C@H](NC(=O)c1cc2c(cn1)[nH]c1ccccc12)C(=O)O | -1.98% |  |
| Cc1cnc(C(=O)OCC(=O)Nc2ccc(OCc3ccccc3)cc2)cn1 | 11.9% |  |
| Cc1cccc(/C=C/c2onc(C)c2S(=O)(=O)N2CCC(C(=O)NC(C)(C)C)CC2)c1 | -5.61% |  |
| CCC(=O)N1CC[C@@H]2[C@H]1c1cc(-c3ccc(OC)cc3)ccc1N(C)[C@H]2CO |  | > 20 µM |
| NC(=O)CC(NC(=O)c1ccccc1)c1ccc(NCCc2ccc(F)cc2)c([N+](=O)[O-])c1 (centres undefined) | -15.4% |  |
| FC(F)(F)c1cc(CCN2CCNC[C@H]2Cc2cccc3ccccc23)cc(C(F)(F)F)c1 |  | 19.9 µM (active) |
| CCC(=O)Nc1ccc2c(c1)OC[C@H](C)N(C(=O)NC(C)C)C[C@@H](C)[C@@H](OC)CN(C)C2=O | -2.17% |  |
| CC(OC(=O)C1=COCCO1)C(=O)c1ccc(Br)cc1 (centres undefined) | 7.35% |  |
| O=C(N/N=C/c1cccc([N+](=O)[O-])c1)c1ccc(Br)cc1 | -2.73% |  |
| COc1c2ccc(C(=O)NCCCCc3ccccc3)cc2nn1C | -14% |  |
| CN1C(=O)c2cc(NC(=O)c3cccc(F)c3)ccc2OC[C@@H]2O[C@@H](CC(=O)NCC3CCCCC3)CC[C@H]21 |  | inactive |

| Compound | activity change, negative = inhibition | AC50 |
| --- | --- | --- |
| CCOc1ccc(S(=O)(=O)NCc2ccccc2Cl)cc1C(N)=O |  | > 39 µM |
| COc1cc(/C=C2\SC(=S)N(NC(=O)c3cccc(O)c3)C2=O)ccc1O | -1.71% |  |
| COCCN(C(=O)C(C)C)c1nnc(-c2ccc(C(C)(C)C)cc2)s1 | 5.33% |  |
| COc1cc(Cn2nnc3ccccc32)ccc1O |  | 15.8 µM (active) |
| COc1cc(/C=N/N2C(=O)C3C4C=CC(CC4)C3C2=O)ccc1O (centres undefined) | -15% |  |
| Cc1ccc(NNC(=O)c2ccno2)cc1Cl |  | 0.401 µM (active) |
| Cc1ccc(/C=C/c2onc(C)c2S(=O)(=O)N2CCC(C(=O)NC(C)(C)C)CC2)cc1 | -0.872% |  |
| C[C@@H]1C=C[C@](Cc2ccccc2)(C(=O)NCC2CC2)N1C(=O)c1ccccc1 | -3.34% |  |
| COCc1c(Br)c(C)nc(OCC(=O)N/N=C/c2ccc(C)o2)c1C#N | 6.67% |  |
| O=c1[nH]nc(-c2ccc(F)cc2)cc1Cc1ccccc1 | 0.756% |  |
| CC1(C)CCC/C(=C\c2ccccc2)C1=O | -3.51% |  |
| O=C(N/N=C/c1ccc(O)c(O)c1)C1CC1 |  | > 39 µM |
| Nc1ccc(C(=O)c2ccc3c(c2)OCCO3)cc1N |  | 11.9 µM (active) |
| CC12CCC(=O)N1C(C(=O)OCc1c(Cl)cccc1Cl)CS2 (centres undefined) | -9.04% |  |
| O=c1c2ccc(Cl)cc2[nH]c(=S)n1-c1cccnc1 | -0.508% |  |
| Cc1nn(CCOc2ccccc2)c(=O)n1-c1ccc(Cl)cc1 | -14.1% |  |
| O=C1OCC/C1=C\c1ccc(O)cc1 |  | 9.75 µM (active) |
| O=C(C1CCOCC1)N1CC[C@@H]2[C@@H](CO)Nc3ccc(-c4ccc(F)cc4)cc3[C@@H]21 |  | 22 µM (active) |
| C=CCn1c(C)cc(C(=O)COC(=O)CCc2cc(OC)c(OC)c(OC)c2)c1C | -24.1% |  |

Source: PubChem BioAssay AID720650 (Broad Institute, 2013)
